Data: the OligoGym collection

Columns and labels:
Experiment in all cases: pooled miR-30 sensor sort-seq; sequence = guide strand
Settings in all cases: shRNA
EID2B = target: EID2B
EHMT2 = target: EHMT2
EHD3 = target: EHD3
EIF1 = target: EIF1
EIF4EBP2 = target: EIF4EBP2
ELF2 = target: ELF2
EIF3M = target: EIF3M
ENO2 = target: ENO2
ENPP7 = target: ENPP7
ENTHD1 = target: ENTHD1
Note: reference of the scale not given here.

TTCTATTGAATATTTACTGTTC
sensor-assay potency score (higher = more potent) (EID2B): 0.0406

TTACACTCGAAAATCAGCGGAG
sensor-assay potency score (higher = more potent) (EHMT2): -0.173

TAGGAAAGAACAGAGCTCCTGG
sensor-assay potency score (higher = more potent) (EHD3): 0.716

TAAACTGGCACAGCCTGCCTGT
sensor-assay potency score (higher = more potent) (EID2B): -0.54

TAGAAGATCTCGTCGTACATGG
sensor-assay potency score (higher = more potent) (EHD3): -0.19

TAGCATGCGGATCACCTCGATG
sensor-assay potency score (higher = more potent) (EHMT2): -1.39

TTACTTGCATCAGCAAAGGGGT
sensor-assay potency score (higher = more potent) (EIF1): -1.07

TTGAGCTTCAGAAGCATCCTCC
sensor-assay potency score (higher = more potent) (EHMT2): 0.398

TTGTCCTTCCCGAACACCGAGG
sensor-assay potency score (higher = more potent) (EHD3): -1.14

TTTTCTATTGAATATTTACTGT
sensor-assay potency score (higher = more potent) (EID2B): -0.85

ATACTCGCGGAACAACAGCTGC
sensor-assay potency score (higher = more potent) (EID2B): -1.3

TTGCAGGCAAACTTTTTCTTAA
sensor-assay potency score (higher = more potent) (EIF1): -0.992

TCGAAGAGCAGAATGATGCGGT
sensor-assay potency score (higher = more potent) (EHD3): 0.407

TTCTTCTTGGCCTTGCGCCGGC
sensor-assay potency score (higher = more potent) (EHMT2): -0.437

TTGACCAGCTCCTTCTTCTTGT
sensor-assay potency score (higher = more potent) (EHD3): 0.288

TGAGTGGACATCATCACTCATG
sensor-assay potency score (higher = more potent) (EHMT2): -1.27

TTATATGGATATAATCCTCAGT
sensor-assay potency score (higher = more potent) (EIF1): -0.502

TGTAGCTGAATTACTTCTCCAT
sensor-assay potency score (higher = more potent) (EIF1): 0.149

TTTTTTCTCATATCTTTGCAAA
sensor-assay potency score (higher = more potent) (EID2B): -1.11

TTCATGGTGGACGTCTCGCAGT
sensor-assay potency score (higher = more potent) (EHMT2): -1.22

TTCTTCTTGTTGTCCTTCCCGA
sensor-assay potency score (higher = more potent) (EHD3): -0.7

TTTTATCGTAATCATCAGCGAT
sensor-assay potency score (higher = more potent) (EIF1): -0.796

TTTTCTTTCATCACTTAGGTTC
sensor-assay potency score (higher = more potent) (EID2B): -0.263

TTAGTTGTTCAGTTAGAGCTTC
sensor-assay potency score (higher = more potent) (EHMT2): 0.313

TTGACATGACCACAAATTGTGA
sensor-assay potency score (higher = more potent) (EID2B): -1.04

TTCCTGACAACTCTATTTCTTT
sensor-assay potency score (higher = more potent) (EID2B): -0.963

TTCTACTTTGGAGTCTTCAATT
sensor-assay potency score (higher = more potent) (EIF4EBP2): -1.52

AAATGATTCGAGTTCCTCCCGG
sensor-assay potency score (higher = more potent) (EIF4EBP2): -0.69

TTGTCTGCAGTTGACACTGTGC
sensor-assay potency score (higher = more potent) (ELF2): -0.232

TACTTTGGAGTCTTCAATTAAG
sensor-assay potency score (higher = more potent) (EIF4EBP2): -1.27

TGGTGCAATAGTCATGAGGTAG
sensor-assay potency score (higher = more potent) (EIF4EBP2): -1.72

TTTCACTTTTGTCATCATCTAT
sensor-assay potency score (higher = more potent) (ELF2): -0.516

TTCTTCTGCCACATCTTGCATC
sensor-assay potency score (higher = more potent) (ELF2): -0.811

TAGTAGTATCTCAAAGCTCGTC
sensor-assay potency score (higher = more potent) (ELF2): -0.0908

TTGAACTGATATACAAGCCTCT
sensor-assay potency score (higher = more potent) (ELF2): 0.343

TACTTCTACTTTGGAGTCTTCA
sensor-assay potency score (higher = more potent) (EIF4EBP2): -0.613

TGTTCAAATTGTTTACTTCTAC
sensor-assay potency score (higher = more potent) (EIF4EBP2): -0.311

TTGGAGTCTTCAATTAAGGTGC
sensor-assay potency score (higher = more potent) (EIF4EBP2): -0.116

TTGTTCAAATTGTTTACTTCTA
sensor-assay potency score (higher = more potent) (EIF4EBP2): -0.655

TATGACTGCACTGATAACTCGA
sensor-assay potency score (higher = more potent) (ELF2): 0.372

TTGTCTTATCTGTACAGTGTGC
sensor-assay potency score (higher = more potent) (ELF2): -0.612

TTTCTGTCATAAATGATTCGAG
sensor-assay potency score (higher = more potent) (EIF4EBP2): -0.301

ATAGTCATGAGGTAGCTGCGCG
sensor-assay potency score (higher = more potent) (EIF4EBP2): -0.462

AATAGTCATGAGGTAGCTGCGC
sensor-assay potency score (higher = more potent) (EIF4EBP2): -0.823

TTCAATTAAGGTGCCAGGGCTA
sensor-assay potency score (higher = more potent) (EIF4EBP2): -0.657

TTCTGTCATAAATGATTCGAGT
sensor-assay potency score (higher = more potent) (EIF4EBP2): -1.23

TAAATGATTCGAGTTCCTCCCG
sensor-assay potency score (higher = more potent) (EIF4EBP2): 0.0359

TTCACTTTTGTCATCATCTATG
sensor-assay potency score (higher = more potent) (ELF2): -0.773

TGATTTTCTACTCCATTGCTGG
sensor-assay potency score (higher = more potent) (ELF2): -0.423

TGATTCGAGTTCCTCCCGGTGT
sensor-assay potency score (higher = more potent) (EIF4EBP2): -0.789

AATGATTCGAGTTCCTCCCGGT
sensor-assay potency score (higher = more potent) (EIF4EBP2): 0.498

AATTGTTTACTTCTACTTTGGA
sensor-assay potency score (higher = more potent) (EIF4EBP2): 0.534

AACATCTTTATCATCCTCCTTC
sensor-assay potency score (higher = more potent) (EIF3M): 0.329

TAGATCTAAAAGAAACTCCCAC
sensor-assay potency score (higher = more potent) (ELF2): 0.171

TTTATCTTGAAGTAGATCTAAA
sensor-assay potency score (higher = more potent) (ELF2): -0.649

AAACTTTCTGTCATAAATGATT
sensor-assay potency score (higher = more potent) (EIF4EBP2): -1.63

TAATCTGGCACTTGGAACTGGC
sensor-assay potency score (higher = more potent) (ELF2): -0.333

TCAAATTGTTTACTTCTACTTT
sensor-assay potency score (higher = more potent) (EIF4EBP2): -0.42

TGTCATTACAACAGGTACCTGC
sensor-assay potency score (higher = more potent) (ELF2): 0.12

TCCAACAGAAACTTTCTGTCAT
sensor-assay potency score (higher = more potent) (EIF4EBP2): -0.136

TCGCTGATGGCCACGGTGCGGG
sensor-assay potency score (higher = more potent) (EIF4EBP2): -1.63

ATGTTTCCTGTCGTGATTGTTC
sensor-assay potency score (higher = more potent) (EIF4EBP2): -0.959

TTGTTCAAGTTGTTCAAATTGT
sensor-assay potency score (higher = more potent) (EIF4EBP2): -0.233

TTTGTCTGCAGTTGACACTGTG
sensor-assay potency score (higher = more potent) (ELF2): 0.266

TTCAACATCTTTATCATCCTCC
sensor-assay potency score (higher = more potent) (EIF3M): 0.759

TAGTCATGAGGTAGCTGCGCGG
sensor-assay potency score (higher = more potent) (EIF4EBP2): -1.17

TTGGCTGTGAACTTGGACCAGG
sensor-assay potency score (higher = more potent) (ENO2): -0.413

TAGTCCAGGAGCTCAAACTCGA
sensor-assay potency score (higher = more potent) (ENPP7): -0.814

TAGACCTCTGCACCTAGTCGCA
sensor-assay potency score (higher = more potent) (ENO2): -1.03

TTGATGACTCCCTTGAGTGTAT
sensor-assay potency score (higher = more potent) (ENO2): -0.705

TTTTGGGTTGGTCACTGTCAGG
sensor-assay potency score (higher = more potent) (ENO2): -1.77

TCGCTCTCCACTCCGTCTCATT
sensor-assay potency score (higher = more potent) (ENPP7): -1.59

TTCAGTGACCGAGCCGATCTGG
sensor-assay potency score (higher = more potent) (ENO2): -0.433

TTGTCCACGGTCGTCATGCCGT
sensor-assay potency score (higher = more potent) (ENPP7): -1.22

TTTAGGGAGCAGCATCCCGTTT
sensor-assay potency score (higher = more potent) (ENPP7): -1.36

TTGTAGACGTGGAGCTTGGGGT
sensor-assay potency score (higher = more potent) (ENPP7): -0.738

TACATGTTGTGAACCACCCCGT
sensor-assay potency score (higher = more potent) (ENPP7): -0.259

TAGAAGACAACTGTTGATGGGA
sensor-assay potency score (higher = more potent) (ENTHD1): 0.377

TTGTAGTTGTGTGCGATGCCTT
sensor-assay potency score (higher = more potent) (ENPP7): -0.915

TTGGATTTGTTCTCAGTCCCAT
sensor-assay potency score (higher = more potent) (ENO2): 0.271

TATTTGTCCTTGATGACTCCCT
sensor-assay potency score (higher = more potent) (ENO2): 0.308

TTGGATGGCTTCAGTGACCGAG
sensor-assay potency score (higher = more potent) (ENO2): 0.159

TTCCTCAATTCTCATGAGCTGG
sensor-assay potency score (higher = more potent) (ENO2): -0.892

TATGGTAGACCTCTGCACCTAG
sensor-assay potency score (higher = more potent) (ENO2): 0.499
